# Assay results: PubChem BioAssay (NCI)
# The panel holds about 83,000 compounds, 20% with a hit somewhere; the sample as a whole holds those more often.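 96-well plates, one dose, 48 hours. Percent growth reported; active if below 10.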 The source made the active and inactive calls.
# Tested on: MDA-MB-468 breast
# Assay: NCI-60 one-dose screen, 48 h (100 = growth as untreated, 0 = no growth, -100 = all killed)
# Conditions: 10 µM unless noted
row,SMILES,growth
1,CC[N+](CC)=c1ccc2nc3c(cc(N)c4ccccc43)oc-2c1,-5.04% (active)
2,CC(C)C(=O)Nc1ccc(-c2nc(-c3cccc(OCCN4CCOCC4)c3)c(-c3ccnc(Br)c3)[nH]2)cc1,23.2% (inactive)
3,CCOC(=O)C1=C(C)NC(=O)NC1c1c(Cl)n(CCCl)c2ccccc12 (stereo unspecified),97.2% (inactive)
4,CN1CCN(CC(=O)Nc2nc(-c3cccc(NS(=O)(=O)c4cccc5c(N(C)C)cccc45)c3)cs2)CC1,38.7% (inactive)
5,COc1ccc(C2=C(c3ccccc3)c3ccc(OC(C)=O)cc3OC2(C)C)cc1,86.2% (inactive)
6,O=C(O)CCCCSc1ncnc2nc[nH]c12,96% (inactive)
7,Cc1c2cnccc2c(C)c2c1c1cc(O)ccc1n2C(C)C,24.3% (inactive)
8,COc1ccc(/C(=C\c2cc(OC)c(OC)c(OC)c2)C(=O)N2CCCNCC2)cc1,98.1% (inactive)
9,Cc1ccc(-c2cc3nc(C(Cl)Cl)nc(-c4cccnc4)n3n2)cc1,-61.5% (active)
10,CCCSC1=NC2C(N(CC)C(=O)N2CC)N1/N=C/C=C/c1ccccc1[N+](=O)[O-] (stereo unspecified),29.9% (inactive)
11,CCCCCCCCCCCCCCCCCCNC(=S)N/N=C/c1ccc(OC)c(OC)c1,93.5% (inactive)
12,COc1cc(-c2cc3cnccc3c3nc(N)c4ccncc4c23)cc(OC)c1OC,8.5% (active)
13,COc1cc(C[C@H]2COc3cc(O)cc(O)c3C2=O)ccc1O,26.2% (inactive)
14,CC(=O)Nc1ccc(/C=C/C(=O)c2ccccc2)cc1,52% (inactive)
15,COc1cc(-c2nc(C(=O)Nc3ccc(C)cc3)nn2-c2ccc(F)c(F)c2)cc(OC)c1OC,109% (inactive)
16,N#C/C(=N\Nc1ccc(F)cc1)C(=O)Nc1cc(-c2ccccc2)nn1-c1ccccc1,-21% (active)
17,Cn1c(C(N)=O)cc2c1-c1nc(Nc3ccccc3)ncc1CCC2,53.4% (inactive)
18,CCN(c1cc(-c2ccc(CN3CCC(/C=C/S(=O)(=O)c4ccccc4)CC3)cc2)cc(C(=O)NCc2c(C)cc(C)[nH]c2=O)c1C)C1CCOCC1,55.9% (inactive)
19,Brc1cccc(-c2cc(-c3ccc4nccnc4c3)[nH]n2)c1,22.9% [25 µM] (inactive)
20,O=c1[nH]ccc2c(S(=O)(=O)N3CCCNCC3)cccc12,15.9% (inactive)
21,CC(C)(CO)N(CCO)CCO,95.1% (inactive)
22,O=CN1N=C(c2ccc(Cl)cc2)CC1c1cccc(Nc2ccnc3cc(C(F)(F)F)ccc23)c1 (stereo unspecified),32.9% (inactive)
23,S=c1[nH]nc(Cn2c3ccccc3c3ccncc32)o1,115% (inactive)
24,CC1SC(c2ccccc2O)N(NC(=O)CCC(=O)c2nc3ncccc3[nH]2)C1=O (stereo unspecified),88.1% (inactive)
25,COc1ccc(-c2cc(-c3nnc(SCC(=O)Nc4ccc(C(C)=O)cc4)n3-c3ccccc3)c3ccccc3n2)cc1OC,111% (inactive)
26,O=c1nc(-c2ccccc2)c2cc(-c3ccc(N4CCOCC4)cc3)ccc2[nH]1,77.4% (inactive)
